Experimental data as given in PubChem BioAssay.
Active and inactive are the calls of the source. The rule behind the calls is not given here.

Biological target: Pantothenate synthetase (Mycobacterium tuberculosis (strain ATCC 25618 / H37Rv)) (UniProt P9WIL5)
Experiment: Coupled enzyme confirmation of inhibitors against recombinant Mtb PanC (AID 375);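 note: 0% = full reaction with vehicle and 100% = no enzyme background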
Details: coupled enzyme assay; at 10 µM, active compounds read high

Pantothenate synthetase (Mycobacterium tuberculosis (strain ATCC 25618 / H37Rv)), sequence (P9WIL5 whole entry, looked up): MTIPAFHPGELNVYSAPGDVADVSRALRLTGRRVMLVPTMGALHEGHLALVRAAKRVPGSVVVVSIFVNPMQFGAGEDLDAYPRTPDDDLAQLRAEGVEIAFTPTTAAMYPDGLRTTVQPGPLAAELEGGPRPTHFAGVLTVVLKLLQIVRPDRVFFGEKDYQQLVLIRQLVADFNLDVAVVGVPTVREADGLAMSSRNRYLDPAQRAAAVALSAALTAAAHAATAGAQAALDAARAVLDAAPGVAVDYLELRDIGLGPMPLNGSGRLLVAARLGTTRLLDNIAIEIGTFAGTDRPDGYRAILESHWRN

SMILES | inhibition
Cc1cc(C)cc(-n2nnc(C(=O)NCc3ccco3)c2N)c1 | 0% (inactive)
NCc1cccc(-n2cccn2)c1 | 0% (inactive)
O=C(NCCC1=CCCCC1)C1CC(=O)N(C2CCCCCC2)C1 (centres undefined) | 2% (inactive)
CN(C)S(=O)(=O)Nc1ccccc1C(N)=O | 0% (inactive)
C=CCn1c(SC(C)C(=O)NC2(C#N)CCCCC2)nnc1-c1ccc(OC)cc1 (centres undefined) | 5% (inactive)
CCOC(=O)C1CCCN(C(=O)c2cccs2)C1 (centres undefined) | 8% (inactive)
COC(=O)[C@H](CCSC)NC(=O)Nc1cc(C)ccc1C | 0% (inactive)
CC1=C(C(=O)NC2CCCC(C)C2C)C2(CCCCC2)OC1=O (centres undefined) | 0% (inactive)
CCn1ncc(C2=NOC(C(=O)N3CCC(C(N)=O)CC3)C2)c1C (centres undefined) | 0% (inactive)
Cc1nnc(SCc2ccccc2F)n1NCc1cccs1 | 3% (inactive)
Cc1cccc(-c2noc(CCC(=O)Nc3ccccc3)n2)c1 | 5% (inactive)
COc1ccc(NC(=O)CS(=O)CC(=O)Nc2cc(Cl)ccc2OC)cc1 (centres undefined) | 3% (inactive)
COC(=O)C1=C(C)NC(C)=C(C(=O)OC)C1c1cc2cc(C)ccc2[nH]c1=O | 3% (inactive)
CCSc1ncc(C#N)c(=O)[nH]1 | 0% (inactive)
Cc1nc2ccccc2nc1OCC(=O)Nc1cc(C(F)(F)F)ccc1N1CCOCC1 | 0% (inactive)
c1ccc(Cn2nnnc2C(c2ccccn2)N2CCOCC2)cc1 (centres undefined) | 0% (inactive)
COc1ccc(CCNC(=O)CSCc2n[nH]c(=O)[nH]2)cc1OC | 0% (inactive)
CC(O)c1n(C)c(Cl)c[n+]1C (centres undefined) | 3% (inactive)
Cn1cnnc1Sc1nc2c(c(=O)n(C)c(=O)n2C)n1Cc1ccccc1Cl | 0% (inactive)
Cc1ccc(C(=O)NCc2ccc3c(c2)OCO3)cc1S(=O)(=O)N1CCCCC1 | 0% (inactive)

SMILES | inhibition
COc1ccc(N2CCN(C(=O)COc3ccc4ccccc4c3)CC2)cc1 | 2% (inactive)
O=[N+]([O-])c1cccc2cn[nH]c12 | 0% (inactive)
Cn1c(C(=O)Nc2ccc3c(c2)OCO3)cc2c(=O)n(C)c3ccccc3c21 | 0% (inactive)
Cc1cccc(NC(=O)CC(C)(C)C)c1 | 0% (inactive)
CCCCN(CC)S(=O)(=O)N1CCC(C(=O)NCc2ccc(F)cc2)CC1 | 6% (inactive)
Cc1ccc(Nc2nnns2)cc1C | 4% (inactive)
COc1ccc(N(CC(=O)O)S(=O)(=O)c2ccc(OC)c(OC)c2)cc1 | 5% (inactive)
C=CCN(CC=C)C(=O)Nc1cc(Cl)ccc1OC | 0% (inactive)
CCOc1ccc(CCNC(=O)CCc2nc(-c3ccc(OC)cc3)no2)cc1OCC | 0% (inactive)
CCOc1ccc2[nH]cc(C(=O)N3CCN(CC)CC3)c(=O)c2c1 | 0% (inactive)
CN1C(=O)CC(N2CCC(C(N)=O)(N3CCCCC3)CC2)C1=O (centres undefined) | 0% (inactive)
Cc1ncoc1C(=O)Nc1cccc(Cl)c1C | 1% (inactive)
c1ccc(OCCCn2nnc(-c3cccnc3)n2)cc1 | 3% (inactive)
CC(=O)NC(Cc1cc(C)ccc1C)C(=O)N1CCN(C(=O)Nc2ccc(C(C)=O)cc2)CC1 (centres undefined) | 0% (inactive)
Cc1cc(NC(=O)NC(=O)c2cccc(OC(F)(F)C(F)F)c2)n[nH]1 | 3% (inactive)
COc1cccc(NC(=O)N2CCCC2C(=O)NC(C)C)c1 (centres undefined) | 0% (inactive)
CC1(C)CC(=O)C=C(Nc2ccc(F)cc2)C1 | 0% (inactive)
O=C1NC2c3ccccc3C(=O)N2c2c1cnn2-c1ccccc1 (centres undefined) | 1% (inactive)
CC(C)(C)c1cc(C(=S)N2CCN(CCO)CC2)cc(C(C)(C)C)c1O | 5% (inactive)
